Source: PubChem BioAssay (several laboratories)
A selection: hits, their analogues and other compounds. The true share with any hit is near 1.6%.
eIF4H FP inh: inhibitors of RNA binding by human eIF4H; eIF4H fluorescence polarization binding assay; 290,000 compounds, 0.94% hits; Q15056; inhibition, % at 35 µM;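 note: calls also rest on retests at 20 µM and on dose response follow-up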
eIF4E-4G inh: blocks eIF4E binding to eIF4G. 220,000 compounds, 0.37% hits. inhibition, % at 21.7 µM. TR-FRET eIF4E-eIF4GI(517-606) binding, 2 h. P63073+Q04637;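 active = inhibition above about 30%, limit read from the data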;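 note: 0% = full FRET control wells and 100% = background wells lacking eIF4GI fragment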
PERK inhibitor: human PERK inhibition, primary cell-based screen. CHO PERK-DD fusion, SEAP luminescence translation reporter. inhibition, % at 5.6 µM. 220,000 compounds, 0.17% hits. AID 1416;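 active = inhibition above the mean inhibition of all tested compounds plus 3 SD, set separately per screening campaign, cut at about 2.9% in these data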;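 note: PERK kinase domain activated by AP20187 dimerizer at 100 nM; 0% = DMSO with dimerizer and 100% = rapamycin at 8.4 µM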
PABP1 MLLE inh: blocks PAM2 peptide binding to the PABP1 MLLE domain. GST-MLLE / FITC-PAM2 fluorescence polarization. inhibition, % at 20 µM. 360,000 compounds, 0.36% hits; in the data active = inhibition above about 35%, passing the limit was not always enough;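 note: plate controls were DMSO wells with GST-MLLE for no effect and wells lacking GST-MLLE protein for full effect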
Target sequence (P11940 whole entry, looked up, the tested form may be a part): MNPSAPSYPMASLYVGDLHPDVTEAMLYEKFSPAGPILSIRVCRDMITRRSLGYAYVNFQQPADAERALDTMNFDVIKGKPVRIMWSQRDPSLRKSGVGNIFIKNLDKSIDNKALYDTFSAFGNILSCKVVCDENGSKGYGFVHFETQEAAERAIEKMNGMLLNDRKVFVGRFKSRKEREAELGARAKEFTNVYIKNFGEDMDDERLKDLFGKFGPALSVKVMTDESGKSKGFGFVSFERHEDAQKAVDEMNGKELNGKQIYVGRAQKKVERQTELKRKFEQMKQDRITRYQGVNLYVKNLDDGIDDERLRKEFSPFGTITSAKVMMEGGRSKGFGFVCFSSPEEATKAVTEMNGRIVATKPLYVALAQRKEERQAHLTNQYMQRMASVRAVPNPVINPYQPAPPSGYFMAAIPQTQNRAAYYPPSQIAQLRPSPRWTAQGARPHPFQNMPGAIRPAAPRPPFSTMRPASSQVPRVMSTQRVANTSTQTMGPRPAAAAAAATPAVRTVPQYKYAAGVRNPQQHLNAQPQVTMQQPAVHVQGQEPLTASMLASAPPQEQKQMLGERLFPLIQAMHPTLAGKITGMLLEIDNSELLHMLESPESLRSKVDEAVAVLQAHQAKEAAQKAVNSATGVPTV
PABP FP inh: PABP-poly(A) binding inhibition; P11940; PABP-poly(A) RNA binding, fluorescence polarization; calls only at 35 µM; 290,000 compounds, 1% hits; AID 2014;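 note: calls also rest on retests at 20 µM and on dose response follow-up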
An asterisk follows results filed as active; i = inactive; ? = inconclusive; / = no result given; + = active, no number; [ ] = dose if it differs, or a comment. Unless noted, the rule behind the calls is not given here.

SMILES	eIF4H FP inh	eIF4E-4G inh	PERK inhibitor	PABP1 MLLE inh	PABP FP inh
Cc1ccc(/C=N/n2c(-c3cccs3)n[nH]c2=S)cc1	0	20	1	-61	i
COc1ccc(-c2nnc(CSc3ncnc4sc5c(c34)CCC5)o2)cc1OC	53*	/	/	5	+
CC1(c2nc3ccccc3[nH]2)CCC(=O)N1C1CC1 (centres undefined)	/	/	/	-7	/
Cc1cccn2c(CN[C@H]3CCCCNC3=O)c(C(=O)N3CCOCC3)nc12	-4	3	0	-3	i
Cc1cc(C(=O)CSc2ncnc3ccccc23)c(C)n1C1CC1	/	/	/	11	/
O=C(NC(=S)N1CCCc2ccccc21)c1ccco1	-3	0	1	33	i
Cc1cc(O)c(C=O)c2c1C(=O)Oc1c(CO)c(O)c3c(c1O2)C(O)OC3=O (centres undefined)	108*	7	0	24	+
Cc1ccc(NC(=O)c2ccc(NCCN)c([N+](=O)[O-])c2)cc1	29	11	0	-2	i
CN1C(=O)[C@H]2[C@@H](c3ccccc3)N[C@]3(CCCN(Cc4ccc(F)cc4)C3=O)[C@H]2C1=O	/	/	/	3	/
O=c1cc(CSc2n[nH]c(-c3ccncc3)n2)nc2sccn12	63*	17	0	-3	i
O=C(O)CNc1ccccc1C(=O)O	74*	-3	3.0*	3	i
O=C(CN1CCOCC1)Nc1cc([N+](=O)[O-])ccc1Cl	+	-1	0	10	i
COc1ccc2c(CN3CCCCCCC3)cc(=O)oc2c1	/	/	/	2	/
Cc1cc(NC(=O)CSc2ccccc2)no1	-11	66*	0	30	i
CCOc1ccc(-c2nc(=S)[nH][nH]2)cc1	5	52*	3	24	i
O=C1C=C(O)c2cccc3cccc1c23	58*	/	/	70*	+
CCCCCc1nc2ccccc2c(=O)n1N	1	-10	0	3	i
CN1N=C(C(C)(C)C)CC1=O	0	-5	3.4*	/	i
COc1cccc(/C=N/Nc2nc3ccccc3n3cnnc23)c1	85*	-5	1	3	+
O=c1oc2ccccc2c(Nc2cccc(O)c2)c1[N+](=O)[O-]	84*	0	1	0	+
O=C(O)CCc1ccc(-c2cccs2)o1	70*	-4	1	31	+
COc1cccc(C(=O)C2CCCN(Cc3cccc(-n4cccn4)c3)C2)c1 (centres undefined)	0	2	-1	1	i
Cc1ccc(S(=O)(=O)N[C@@H](Cc2ccccc2)C(=O)N2CCC(C(=O)N[C@@H](CC(C)C)C(=O)O)CC2)cc1	6	/	/	-6	i
O=C(CSc1ccc(-c2ccncc2)nn1)c1ccccc1	-8	0	-1	38*	i
Cc1nonc1OCCNCc1c(C(=O)N(C)C)nc2ccc(Cl)cn12	87*	2	0	-1	+
SMILES	eIF4H FP inh	eIF4E-4G inh	PERK inhibitor	PABP1 MLLE inh	PABP FP inh
O=c1c2c(nc3nc(NCc4cccc(Cl)c4)[nH]n13)CCC2	2	-1	0	-2	i
Cc1c(NC(=S)NC(=O)c2ccc(COc3ccccc3)cc2)cccc1C(=O)O	8	/	/	39*	i
CC1CCCN(S(=O)(=O)c2ccc3[nH]c4c(c3c2)CCCC4)C1 (centres undefined)	2	/	/	-17	i
O=C(Nc1ccccc1N1CCOCC1)c1cc2ccccc2o1	-6	/	/	10	i
O=C1NC(=O)C(c2ccccc2[N+](=O)[O-])=C1Nc1ccc(O)c(Cl)c1	67*	/	/	27	+
COC(=O)C(C)(C(=O)OC)c1ccccc1[N+](=O)[O-]	?	-3	0	0	+
CCc1ccc(S(=O)(=O)Nc2cc(SCC(=O)O)c(O)c3ccccc23)cc1	7	5	0	37	i
CCOC(=O)c1c(C)oc2ccc(O)cc12	-6	-12	3.4*	0	i
COc1ccc2c3c(cccc13)N(C)N=C2C	100*	12	0	95*	?
Cc1ccc(CNC(=O)CSc2ccsc2[N+](=O)[O-])cc1	9	-2	1	-7	i
O=c1c2ccccc2[nH]c2ccc(O)cc12	92*	/	/	26	+
O=C(NCc1ccc(F)cc1)c1c2c(nc3ccccc13)CCN(Cc1ccccc1)C2	+	3	0	-2	+
COC(=O)c1sc(NC(=O)c2ccoc2C)nc1C	3	3	1	0	i
COCCCN(CC(=O)Nc1ccc(N2CCOCC2)cc1)S(=O)(=O)c1ccccc1	-4	4	2	-1	i
O=C(N/N=C/C=C/c1ccc2c(c1)OCO2)C(O)c1ccccc1 (centres undefined)	-16	-1	0	-1	i
CC(C)c1ccc(-n2cccc2/C=C2/C(=N)N3C=CSC3=NC2=O)cc1	0	1	0	-34	i
COc1ccc(-c2nc(=S)[nH][nH]2)cc1	11	4	1	19	i
O=C(O)c1ccc(CS(=O)c2cccc(C(F)(F)F)c2)o1 (centres undefined)	2	0	3.7*	3	i
O=C(c1ccc2c(c1)OCO2)C1CCCN(C(=O)NCc2ccccc2)C1 (centres undefined)	58*	-2	1	-1	+
Nc1ccc(O)c2c1C(=O)c1ccccc1C2=O	123	31*[fluorescence artefact?]	2	87*	i
C=CCSC1=N/C(=C\C=C\c2ccco2)C(=O)S1	96*	8	2	3	+
CCOC(=O)CSc1c(-c2ccccc2)c2cc(Cl)ccc2[nH]c1=O	+	-2	1	5	i
Nc1cc(N)cc(C(=O)OCC(=O)Nc2cc(S(=O)(=O)N3CCCCC3)ccc2Cl)c1	6	-4	1	1	i
CCCN1CCN(S(=O)(=O)c2cn(C)nc2C)CC1	69	/	/	36	+
CN(C)/C=N/c1ncn(-c2ncc(C(F)(F)F)cc2Cl)n1	-11	4	1	-7	i
SMILES	eIF4H FP inh	eIF4E-4G inh	PERK inhibitor	PABP1 MLLE inh	PABP FP inh
Cc1ncc(C[n+]2csc(CCOC(=O)CC3C4CC5CC(C4)CC3C5)c2C)c(N)n1 (centres undefined)	28	7	1	15	+
COC(=O)c1ccc(OCC(=O)c2ccccc2)cc1	-1	-2	-1	2	i
CC(=O)c1ccc2cccc3c2c1N=CN3C	72*	7	1	17	i
O=C(NC1CCCC1)c1ccc2nc[nH]c2c1	1	1	1	1	i
[O-][n+]1c(/C=C/c2ccccc2)ccc2ccccc21	19	/	/	3	i
CCN(CC)c1nc2ccccc2nc1C(C#N)C(=O)NCCc1ccccc1 (centres undefined)	29*	-3	-2	48	i
Cc1ccc(C)c(NC(=O)CN(C)C(=O)CSC(C)C(=O)Nc2cc(C)on2)c1 (centres undefined)	5	/	/	-1	i
CCOC(=O)C1=C(c2ccccc2)N=c2s/c(=C\c3cc(OC)c(OC)c(OC)c3)c(=O)n2C1c1cccs1 (centres undefined)	?	7	0	-7	+
